# According to PubChem BioAssay (NCI):
# This is part of a sample that, as a whole, favours compounds with a hit. Of some 79,000 tested, about 15% had one in any assay. Unmarked numbers belong to inactive results. Activity calls are given as the source filed them. Rule as the data show it: active = growth inhibition above about 70%; inactive = the rest. Where a SMILES comes first, the peptide text is derived from it. The star is where a group is joined. Boc = CC(C)(C)OC(=O)*
# Experiments:
# [1] = NCI Yeast Anticancer Drug Screen. Data for the rad50 strain (AID 155);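 also: 0% = growth of vehicle-only cultures of the same strain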; details: S. cerevisiae rad50 strain growth inhibition; at 50.0 µM; active compounds read high
# In short: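 DNA repair mutant yeast, compound exposure, growth read-out; inhibition is taken relative to vehicle.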
# [2] = NCI Yeast Anticancer Drug Screen. Data for the mec2-1 strain (AID 157); details: S. cerevisiae mec2-1 strain, at 50.0 µM, active compounds read high
# In short: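 Strain: mec2-1 (DNA repair/cell cycle alteration). Compound exposure, then growth measured; inhibition expressed relative to vehicle.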
# [3] = NCI Yeast Anticancer Drug Screen. Data for the sgs1 mgt1 strain (AID 161);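 also: 0% = growth of cultures given vehicle only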; details: S. cerevisiae sgs1 mgt1 strain, at 50.0 µM, active compounds read high
# In short: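 Inhibition of yeast growth, normalised to vehicle-treated controls, is reported for a strain bearing genetic alterations in DNA damage repair.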
# [4] = NCI Yeast Anticancer Drug Screen. Data for the cln2 rad14 strain (AID 165);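 also: 0% = growth equal to vehicle treated cultures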; details: S. cerevisiae cln2 rad14 strain, at 50.0 µM, active compounds read high
# In short: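 Compounds are applied to the cln2 rad14 yeast strain, and growth is then compared with that of vehicle-treated cultures to give inhibition.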
# [5] = NCI Yeast Anticancer Drug Screen. Data for the bub3 strain (AID 167); details: S. cerevisiae bub3 mutant strain, at 50.0 µM, active compounds read high
# In short: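 In this screen, a yeast mutant lacking normal mitotic checkpoint function is challenged with compound. Relative growth versus vehicle gives the inhibition value.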
# [6] = NCI Yeast Anticancer Drug Screen. Data for the mlh1 rad18 strain (AID 175); details: S. cerevisiae mlh1 rad18 strain growth inhibition; at 50.0 µM; active compounds read high
# In short: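 Read-out is yeast growth inhibition, calculated against vehicle-only controls. The compound was applied to a strain engineered with DNA damage repair alterations.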
Compound,growth inhibition [1],growth inhibition [2],growth inhibition [3],growth inhibition [4],growth inhibition [5],growth inhibition [6]
CC(C)(C)C1=NNC(c2ccccc2)C1 (stereo unspecified),5.25%,-3.75%,-14.7%,5.5%,-1.25%,12.6%
O=C1C(=O)N(c2ccccc2Cl)C(=O)N1Cc1ccccc1,10.7%,8.45%,0.95%,13.8%,2.75%,2.1%
COc1cccc(NC(=S)NNC(=S)NNc2ccccc2)c1,59.4%,60.2%,70.3% (active),43%,65.2%,63.6%
CC(=O)Nc1ccc(S(=O)(=O)Oc2noc3ccccc23)cc1,9.8%,3.45%,16.2%,11.1%,18.1%,23.1%
COC(=O)CNC(=O)C(CC(C)C)NC(=O)C(CC(C)C)NC(=O)OC(C)(C)C (stereo not drawn) (Boc-Leu-Leu-Gly-OMe; configuration not given here),42.2%,1.65%,32.1%,10.5%,-0.6%,15.8%
Cc1cccc(Cl)c1N=Nc1c(C)nn(C(N)=S)c1C,29.8%,8.75%,38%,-33%,-0.55%,17.1%
C/C=C/C=C/C(=O)CCC1(C)OC(=O)C(C)=C1O (stereo unspecified),-0.9%,0.45%,2.4%,-4.35%,-3.45%,6.25%
COC1(OC)CC2C(=O)N(Cc3ccccc3)C1C(S(=O)(=O)c1ccccc1)C2C(C)S(=O)(=O)c1ccccc1 (stereo unspecified),14.1%,-0.55%,-24%,-35%,-26.7%,5%
Cc1ccc(S(=O)(=O)N/N=C/C(C)C)cc1,14.2%,-15.6%,4.75%,17.8%,-14.8%,24.2%
CC(=O)c1nc2ccccc2n1CC(=O)c1ccc(Cl)cc1,-9.25%,11.3%,18.9%,12.6%,43.7%,-3.55%
N#Cc1n[nH]n(C2CCCCC2)c1=O,-29.4%,-12.8%,-13.3%,-0.3%,-20.1%,-14.2%
CN1CCCS/C1=C1/SC(=S)N(c2ccccc2)C1=O,-16.8%,13.8%,-5.85%,-5.75%,-28.1%,-17.4%
NC(=O)/N=N/C(N)=O,10.8%,-1.05%,13.6%,15.2%,21.1%,27.7%
CC(=O)OCC1OC(n2ccc(=O)[nH]c2=O)C(NC(=O)C(F)(F)F)C(OC(C)=O)C1OC(C)=O (stereo unspecified),2.4%,-5.4%,-11.2%,-11.2%,-2.05%,-11.7%
O=C(O)c1cc(C(=O)O)c(-c2ccccc2)c(-c2ccccc2)c1,8.9%,2.25%,-4.05%,0.65%,1.4%,-5.3%
N#Cc1ccc(CCc2ccc(Cl)cc2)cc1,-6.85%,-17.2%,-6.9%,-41.1%,1.3%,-9.8%
COc1cc(CC2c3cc(OC)c(OC)cc3CCN2C)c(Oc2cc3c(cc2OC)-c2c(OC)c(OC)c(OC)c4c2C(C3)N(C)CC4)cc1OC (stereo unspecified),9.7%,-0.95%,-7.05%,13.8%,0.3%,1.2%
CCCc1cc2c3c(c(=O)oc2cc1O)CCCC3,94.8% (active),75.6% (active),92.5% (active),89% (active),92.7% (active),96.4% (active)
c1ccc(CCc2nccc3ccccc23)cc1,8.55%,-0.55%,-5.6%,-0.9%,13.9%,1.1%
O=C(O)C1C2C=CC(O2)C1C(=O)Nc1ncccn1 (stereo unspecified),-0.65%,-33.9%,-14.4%,-23.3%,-35.4%,-3.6%
CC(C)(C)NN=C1C(C)(C)C(=NNC(C)(C)C)C1(C)C,-24%,-30.1%,-13.8%,13.9%,-23.1%,-10.9%

Compound,growth inhibition [1],growth inhibition [2],growth inhibition [3],growth inhibition [4],growth inhibition [5],growth inhibition [6]
OC1=CC(C2CCCCC2)CC(O)=C1 (stereo unspecified),2.95%,-0.65%,-4.75%,-7.9%,-59.5%,-17.1%
O=Cc1cccs1,23%,-2%,7.85%,-14.6%,8.3%,33.9%
CC(C)OP(=O)(OC(C)C)/C(F)=N/Nc1ccc([N+](=O)[O-])cc1,36%,11.3%,23.1%,-3.85%,-6.15%,6.25%
CC(=O)Nc1ccc(OC(C)=O)cc1N,-8.9%,-8.15%,2.9%,-8.95%,2.95%,1%
CC(O)COC(C)COC(C)c1ccccc1 (stereo unspecified),1.6%,0.3%,-4%,-2.35%,2.2%,4.65%
CCCCCNC(=O)c1cccc(C)c1,-11.1%,-13.2%,-7.65%,-13.6%,-25.4%,-1.2%
COC1=CC(=C(\C#N)c2ccccc2)/C=CC/1=N/O,40.2%,39%,46.6%,-2%,64.5%,46.8%
Cc1ccc(NC(=O)CC(=O)CC(C)C)cc1C,-22.2%,-24.8%,-17.4%,0.75%,-37%,-10.8%
C/C(CC(O)(C(F)(F)F)C(F)(F)F)=N\NC(N)=O,-38.5%,-44.5%,-22.5%,-1.45%,-5.35%,-15.8%
COc1ccc(C#CC(O)C(F)(F)F)cc1 (stereo unspecified),-7.9%,-20.4%,-8.35%,-18.4%,-46%,-11.5%
CO/C=C/CCCO,-14.8%,-16.5%,-14.8%,7.55%,-3.55%,-9.7%
CC1(C)C2CCC(OC(=O)c3ccc([N+](=O)[O-])cc3)C1C2 (stereo unspecified),7.25%,-5.15%,3.5%,-8.1%,9.95%,-20.8%
Cn1c(C=O)cc2c(Cl)nccc21,-35.5%,-17.4%,-11.8%,-54.9%,-10.1%,-1.15%
Clc1cc2nn(C3CCCCO3)nc2cc1Cl (stereo unspecified),0.65%,-12.8%,-18.4%,-15.9%,16.9%,-44.8%
CC(=O)Nc1ccc(S(=O)(=O)N/N=C\CC(C)C)cc1,-19.4%,-14.2%,-26.2%,-6.95%,-46%,-27.2%
O=C(O)CCCCCNC(=O)c1ccccc1,18.3%,14.8%,16.2%,6.4%,-8.2%,22.2%
CC(=O)OCCOC(=O)Nc1cccc2ccccc12,-9.85%,-7.9%,-1.3%,30.9%,2.65%,-0.6%
COC(=O)C(C(=O)C(=O)Nc1ccc([N+](=O)[O-])cc1[N+](=O)[O-])c1nc2ccc(Cl)cc2[nH]c1=O (stereo unspecified),10.2%,10.6%,39%,20.2%,12.5%,25.5%
Cc1cccc(N=Nc2c(-c3ccccc3)nn(C(N)=S)c2C)c1C,-19.8%,-30.4%,-18.4%,-221%,-9.95%,-7.75%
C1=C(CN2CCCCC2)Oc2ccccc2O1,25.3%,36.9%,42.5%,46%,21.3%,34.9%
